Assay outcomes: PubChem BioAssay, The Scripps Research Institute Molecular Screening Center
Only some compounds are listed: those with a hit (about 4.1% of all), similar ones and a draw of the others.
hcDAF12 agonist: H. contortus DAF-12 nuclear receptor activators, primary screen, cell-based, luminescence, HEK293, lit1-tk-luc reporter. HEK293 hcDAF-12 lit1-tk-luc reporter; 0% DMSO, 100% Δ7-dafachronic acid. activation, % at 6.8 µM. hit rate 1.4% among 370,000. AID 652067, 2013;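 active means activation above the mean of all tested compounds plus 3 SD, cut at about 5.5% in these data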
ssDAF12 agonist: S. stercoralis DAF-12 nuclear receptor activators, primary screen, cell-based, luminescence, HEK293, GRIP1 co-expression, lit1-tk-luc; hit rate 1% among 370,000; HEK293 ssDAF-12/GRIP1 lit1-tk-luc reporter; % of 3 µM dafachronic acid response; Nuclear hormone receptor DAF-12 (Strongyloides stercoralis); AID 652126, 2013; activation, % at 6.8 µM;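 active means activation above the mean over all tested compounds plus 3 SD, cut at about 0.9% in these data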
hgDAF12 agonist: H. glycines DAF-12 receptor agonists, primary screen, cell-based, luminescence, HEK293, GAL4 fusion, UAS-luciferase. Nuclear hormone receptor DAF-12 (Heterodera glycines), GAL4 fusion. HEK293 GAL4-hgDAF12 UAS-luciferase reporter, agonist luminescence; normalized to butyrate control. activation, % at 6.8 µM. hit rate 1.8% among 370,000. AID 687014, 2013;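 active means activation above a cutoff set at the mean of all screened compounds plus 3 SD, cut at about 10% in these data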
DAX1 inh-1: DAX1 (NR0B1) inhibitors, primary screen, cell-based, HEK293, Gal4-DAX1, luciferase luminescence; Nuclear receptor subfamily 0 group B member 1 (Homo sapiens), P51843; HEK293 Gal4-DAX1 luciferase reporter; inhibition, % at 6.75 µM; hit rate 0.99% among 340,000; AID 504766, 2011;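 active means inhibition above the mean over all tested compounds plus 3 SD, cut at about 4.2% in these data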;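 further: inhibition shows as a rise in luminescence from relieved DAX1 repression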
Target sequence (P51843 207-470 limits assumed): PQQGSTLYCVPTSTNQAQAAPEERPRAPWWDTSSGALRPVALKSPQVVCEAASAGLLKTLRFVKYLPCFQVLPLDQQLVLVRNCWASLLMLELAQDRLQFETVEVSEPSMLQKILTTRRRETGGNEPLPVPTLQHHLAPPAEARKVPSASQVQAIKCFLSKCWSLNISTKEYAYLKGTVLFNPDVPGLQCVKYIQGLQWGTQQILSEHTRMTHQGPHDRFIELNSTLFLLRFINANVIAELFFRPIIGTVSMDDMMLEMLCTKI
DAX1 inh-2: DAX1 (NR0B1) inhibitors on StAR promoter, primary screen, cell-based, luminescence, SF-1 (NR5A1), full-length DAX-1; HEK293T StAR-luciferase reporter, SF-1/DAX-1 repression relief; inhibition, % at 6.8 µM; hit rate 1.1% among 370,000;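 active means inhibition above the mean over all tested compounds plus 3 SD, cut at about 3.6% in these data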;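 further: higher inhibition means more luminescence from relief of DAX-1 repression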
LXR ag: LXR agonists, Gal4 luciferase reporter, confirmation, counter-screen for hcDAF-12 agonist project, cell-based, luminescence, HEK293, H. contortus campaign; shares compounds with hcDAF12 agonist; HEK293 Gal4-LXR tk-luc reporter, 24 h; normalized: DMSO 0%, positive control 100%; activation, % at 6.8 µM; 3,400 tested, under 10 active; AID 743027, 2013;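 active means mean percent activation of the reporter above a cutoff set as the average over tested compounds plus their standard deviation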
hcDAF12 conf: H. contortus DAF-12 receptor agonists, confirmation, cell-based, luminescence, HEK293, lit1-tk-luc, triplicate; shares compounds with hcDAF12 agonist; HEK293 hcDAF-12 lit1-tk-luc reporter; % of Δ7-dafachronic acid response; activation, % at 6.8 µM; hit rate 61% among 3,400;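 active means mean activation across triplicate tests above the threshold derived from the earlier primary screen, cut at about 5.5% in these data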
hgDAF12 conf: H. glycines DAF-12 receptor agonists, confirmation, cell-based, luminescence, HEK293, GAL4-LBD fusion; activation, % at 6.8 µM; hit rate 80% among 3,300; shares compounds with hgDAF12 agonist; AID 743050, 2013; HEK293 GAL4-hgDAF12 luciferase reporter, agonist mode; percent of butyrate response;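 active means mean activation over triplicate wells above the hit cutoff derived from the earlier primary screen, cut at about 11% in these data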
LXRb DAF12 ctr: LXR agonists, Gal4 luciferase reporter, confirmation, counter-screen for hgDAF-12 agonist project, cell-based, luminescence, HEK293, H. glycines campaign. shares compounds with hgDAF12 agonist. 24 h. activation, % at 6.8 µM. 3,300 tested, under 10 active;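 active means mean activation of the triplicate above a set limit carried over from the primary screen, none filed active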
Of the large screens only hits and unclear results are named; the others gave an inactive call (follow-up assays come after a bar, where shown); ! = not active in a repeat.

COc1ccc2c(c1)NP(=S)(Oc1ccccc1)N2 (stereo unspecified)	hgDAF12 agonist 13 | hgDAF12 conf inactive | LXRb DAF12 ctr inactive
O=c1[nH]c2cc(Cl)ccc2n1C1CCN(Cc2ccc(-c3nc4ccccc4nc3-c3ccccc3)cc2)CC1	none (no result: DAX1 inh-1)
Cc1ccc(-n2c(O)c(C=Nc3ccccc3N)c(=O)[nH]c2=O)cc1C	hcDAF12 agonist 7.8, DAX1 inh-2 4.4 | LXR ag inactive | hcDAF12 conf inactive
CCCCn1c(=O)c(C(=O)Nc2ccccc2F)c(O)c2ccccc21	hcDAF12 agonist 7.0 | LXR ag inactive | hcDAF12 conf 6.1
COc1cccc(-n2c(=S)[nH]c3ccccc3c2=O)c1	none
Cn1cc(C=C2C(=O)NC(=O)NC2=O)c2ccccc21	none
C=CCOC(=O)c1ccccc1N	none
CC(C)Sc1nnc([C@@H](N)Cc2c[nH]c3ccccc23)o1	none
CCOP(=O)(OCC)C1(O)C(=O)Nc2ccccc21 (stereo unspecified)	hcDAF12 agonist 7.1 | LXR ag inactive | hcDAF12 conf inactive
CCOC(=O)[C@]12Cc3cc4ccccc4cc3[C@H]1N(Cc1ccccc1)C(=O)c1ccccc12	none (no result: DAX1 inh-1)
CCCCn1c(=O)c(C(=O)Nc2ccsc2C(=O)OC)c(O)c2ccccc21	hcDAF12 agonist 7.2 | LXR ag inactive | hcDAF12 conf inactive
Cc1cc(S(N)(=O)=O)ccc1N=Cc1c(O)n(-c2ccccc2)c(=O)[nH]c1=O	none
CC(=O)n1cc(C=C2C(=O)NC(=O)NC2=O)c2ccccc21	hcDAF12 agonist 9.8 | LXR ag inactive | hcDAF12 conf inactive
C[C@H]1CN([C@@H](C)CO)C(=O)CCCn2cc(nn2)CO[C@@H]1CN(C)C(=O)Oc1cccc2ccccc12	none (no result: DAX1 inh-1)
Nc1ccccc1C(=O)OCCOc1ccccc1	hcDAF12 agonist 9.3, hgDAF12 agonist 11, DAX1 inh-2 4.3 | LXR ag inactive | hcDAF12 conf 7.5
O=C(c1cc(Br)ccc1Cl)N1CCC2(CC1)OCCO2	none
COc1cc(CNCCc2c[nH]c3ccccc23)cc(OC)c1	hcDAF12 agonist 8.5 | LXR ag inactive | hcDAF12 conf inactive
O=C(NC1CN2CCC1CC2)c1cc(-c2ccc(Cl)cc2)nc2ccccc12 (stereo unspecified)	none (no result: DAX1 inh-1)
Cc1cc(C(=O)CS(=O)(=O)c2ccccc2)cc(C)c1OC(=O)N(C)C	hgDAF12 agonist 14, DAX1 inh-2 4.0 | hgDAF12 conf inactive | LXRb DAF12 ctr inactive
c1ccc2c(CN3CCOCC3)c[nH]c2c1	hcDAF12 agonist 7.0 | LXR ag inactive | hcDAF12 conf inactive
Cc1ccc(S(=O)(=O)CC(=O)c2cc(C)c(OC(=O)N(C)C)c(C)c2)cc1	none
COc1ccccc1N	none (no result: DAX1 inh-1)
CC12CCC(O)CC1CCC1C2CCC2(C)C(C(=O)CO)CCC12 (stereo unspecified)	none (no result: DAX1 inh-1)
COc1ccc(-c2cc(=Nc3cccc(C(=O)O)c3)c3cc(C)ccc3o2)cc1	ssDAF12 agonist 0.9, hgDAF12 agonist 19 | hgDAF12 conf 19 | LXRb DAF12 ctr inactive
O=C(c1cc2cc(Br)ccc2[nH]1)N1CCC2(CC1)OCCO2	hcDAF12 agonist 7.6 | LXR ag inactive | hcDAF12 conf inactive
C=CC1C[N+]2(C)CCC1CC2C(O)c1ccnc2ccccc12 (stereo unspecified)	none (no result: DAX1 inh-1)
O=c1[nH]c(=O)n(CC2CCCO2)c(O)c1/C=C1\C=Nc2ccccc21 (stereo unspecified)	hcDAF12 agonist 6.1, DAX1 inh-1 5.4! | LXR ag inactive | hcDAF12 conf inactive
CN1C(=O)NC(=O)C(C)(C2=CCCCC2)C1=O (stereo unspecified)	hgDAF12 agonist 22, DAX1 inh-2 3.9 | hgDAF12 conf 13 | LXRb DAF12 ctr inactive
O=C1c2ccccc2-c2cc3ccccc3cc21	hcDAF12 agonist 6.6 | LXR ag inactive | hcDAF12 conf 7.1
O=c1[nH]c(=O)n(Cc2ccccc2)c(O)c1/C=C1\C=Nc2ccccc21	none
O=C1c2ccccc2-c2cccc3cccc1c23	none
CCOC(=O)[C@]12Cc3c(cc(OC)c(OC)c3OC)[C@H]1N(C(C)C)C(=O)c1cc(OC)ccc12	none (no result: DAX1 inh-1)
CCC(N)Cc1c[nH]c2ccccc12 (stereo unspecified)	hcDAF12 agonist 7.2 | LXR ag inactive | hcDAF12 conf inactive
CC(=Nc1ccccc1N)c1c(O)n(C)c(=O)[nH]c1=O	hcDAF12 agonist 7.7, ssDAF12 agonist 1.8 | LXR ag inactive | hcDAF12 conf inactive
Cc1ccc(-c2nn(Cc3ccccc3)cc2C=O)cc1	hcDAF12 agonist 9.4 | LXR ag inactive | hcDAF12 conf inactive
CCOC(=O)[C@]12Cc3cc(Cl)ccc3[C@H]1N(C(C)C)C(=O)c1ccccc12	none (no result: DAX1 inh-1)
